A selection: hits, their analogues and other compounds. The true share with any hit is near 10%.
MCF10A rerep – induces DNA re-replication in MCF 10a normal breast cells; MCF 10A DNA re-replication, Hoechst nuclear intensity, 48 h; Potency, µM (titrated, usually from 46.1 µM), inactives show top-dose activity, positive = re-replication, actives largely listed as activators; 350,000 compounds, 2.9% hits; AID 624296; further: % of control where 0% means no effect; nearly all actives have a fitted effect of over 50% in size
VP16 counter – Gal4-VP16 reporter inhibition counter-screen; Drosophila S2 Gal4-VP16 UAS-luciferase, luminescence, 20 h; Potency, µM (series often up to 53.6 µM), for the others: at the highest dose activity, negative = inhibition, usual class: inhibitors; 310,000 compounds, 3.5% hits;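 further: Gal4-VP16 expression switched on by copper sulfate through the metallothionein promoter; on the % scale 0 is the no-effect control and ±100 the full control effect; nearly all actives have a fitted effect of over 50% in size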
RORg inh – inhibitors of mouse ROR gamma transcriptional activity; Drosophila S2 Gal4-RORgamma UAS-luciferase reporter, 20 h; Potency, µM (highest dose often 53.6 µM), inactives show at the highest dose activity change, negative = inhibition, actives largely listed as inhibitors; 310,000 compounds, 5.4% hits; further: on the % scale 0 is the no-effect control and ±100 the full control effect; nearly all actives have a fitted effect of over 60% in size
Target sequence (P51450 whole entry, looked up, the tested form may be a part): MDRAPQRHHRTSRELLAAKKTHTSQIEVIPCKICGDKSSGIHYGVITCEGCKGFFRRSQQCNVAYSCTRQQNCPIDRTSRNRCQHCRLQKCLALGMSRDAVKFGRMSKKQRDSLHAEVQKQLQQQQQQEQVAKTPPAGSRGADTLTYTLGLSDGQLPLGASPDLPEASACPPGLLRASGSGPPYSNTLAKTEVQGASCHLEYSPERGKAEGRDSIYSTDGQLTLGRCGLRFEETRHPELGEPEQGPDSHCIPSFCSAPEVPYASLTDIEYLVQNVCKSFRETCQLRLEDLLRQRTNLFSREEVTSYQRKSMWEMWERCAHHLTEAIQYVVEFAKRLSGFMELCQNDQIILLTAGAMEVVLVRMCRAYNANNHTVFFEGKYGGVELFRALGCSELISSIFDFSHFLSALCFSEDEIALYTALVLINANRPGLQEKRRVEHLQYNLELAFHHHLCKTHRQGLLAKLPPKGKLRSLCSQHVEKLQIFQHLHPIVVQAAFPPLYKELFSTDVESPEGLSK
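Using a luciferase readout, inhibitors were identified by reduced reporter activity in Drosophila cells coexpressing a copper-inducible Gal4–ROR gamma fusion and UAS-driven Photinus luciferase, incubated 20 hr after 700 uM copper sulfate.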
SW480 rerep – inducers of DNA re-replication in SW480 colon cancer cells | SW480 DNA re-replication, Hoechst DNA content imaging, 48 h | Potency, µM (series often up to 46.1 µM), inactives show top-dose re-replication activation, usual class: activators | 340,000 compounds, 1.8% hits; further: % of control where 0% means no effect; nearly all actives have a fitted effect of over 55% in size
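Quantitative HTS format with DMSO vehicle controls; 48 hr drug incubation at 37 C, then 40 min Hoechst staining and scanning imager measurement at 405 nm excitation.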
ELG1 repair inh – ELG1-dependent DNA repair inhibition; HEK293T ELG1-luciferase reporter, luminescence, 16 h; DNA damage induced by 5-fluorouridine; Potency, µM (series often up to 46.1 µM), without a hit: at the top dose activity change, negative = inhibition, most hits filed as inhibitors; 330,000 compounds, 2.3% hits; AID 504467; further: on the % scale 0 is the no-effect control and ±100 the full control effect; nearly all actives have a fitted effect of over 55% in size
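Luminescence from the luciferase reporter, measured 30 min after ONE-Glo reagent at room temperature, was the read-out. Beforehand, 2,000 cells per well were exposed for 16 hr at 37 °C to 5-fluorouridine together with compound or vehicle.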
* marks the source's active call; other numbers are inactive results; ? = inconclusive; · = no result given; [ ] = dose if it differs, or a comment. The call rests on the fitted dose curve; in most records, active means well fitted curve in the direction sought with a large enough effect; inconclusive means small, poorly fitted or top-dose-only effect, or another doubt; inactive means no such curve, though single readings can be large; an effect the other way counts as inactive or inconclusive. Potency means the concentration at half of the fitted maximal effect.

SMILES | MCF10A rerep | VP16 counter | RORg inh | SW480 rerep | ELG1 repair inh
CCC(CC)C(=O)c1c[nH]c(C(=O)NN)c1 | 10µM* | 4% | -10% | ? | -24%
CNC(=O)c1c(NC(=O)c2ccc(S(=O)(=O)N3CCCCC3)cc2)sc2c1CCN(C(C)C)C2 | 28% | -4% | 16% | ? | ?
O=C(CCc1nnc(C2CCCCC2)o1)NCc1cccc(-n2cccn2)c1 | 0% | -1% | 6% | -4% | -8%
Cc1noc(C)c1-c1ccc2ncnc(NCc3ccc(C(F)(F)F)cc3)c2c1 | · | ? | 17% | · | ·
COc1ccc2nc(SCC(=O)N3CC(=O)Nc4ccccc43)c(C#N)cc2c1 | 2.8µM* | -20% | 2% | 5µM* | 16µM*
O=C(NC1=NCCS1)c1cccc2ccccc12 | -2% | 21%[10 µM] | 11µM* | 2% | 25%
CCC(C)NC(=S)Nc1ccc(C(=O)OC)cc1 (stereo unspecified) | 0% | ? | 7.1µM* | -7% | -1%
COc1ccccc1NC(=O)c1sc2nc(C)cc(C)c2c1N | 21% | · | · | -1% | ·
O=C(CCC1CCCC1)N1CCN(S(=O)(=O)c2ccc(Br)cc2)CC1 | 0% | · | · | -6% | 3%
CC[C@H]1C2=C3C(CC[C@H]4C(OCc5ccc(F)cc5C(F)(F)F)OC[C@](C)([C@@H]34)N(C(=O)OC(C)(C)C)C2)C(COC)C1COC (stereo partly specified) | · | 5% | -5% | · | ·
O=c1cc(-c2ccccc2)oc2cc(O)c(O)c(O)c12 | 16% | ? | 28µM* | ? | ?
O=C(CSc1ccccc1[N+](=O)[O-])NC1CCS(=O)(=O)C1 (stereo unspecified) | 3% | 0% | -5% | -2% | 15%
Cc1cc(-c2n[nH]c(=S)o2)c(C)n1-c1ccccc1 | 1% | ? | 13µM* | 3% | ?
Cc1onc(-c2c(Cl)cccc2Cl)c1C(N)=S | -13% | ? | 7.9µM* | 18% | -8%
CCOc1ccc(-n2c(C)cc(/C=C3/C(=N)N4C(=NC3=O)SN=C4S(C)(=O)=O)c2C)cc1 | 15µM* | -5% | 26% | 13% | -2%
CC(=O)c1cccc(NC(=S)NC(=O)CC(C)(C)C)c1 | 2% | ? | 13µM* | 1% | ?
Cc1c(/C=N/Nc2nc3ccccc3[nH]2)c2ccccc2n1C | 16µM* | ? | 5µM* | ? | -4%
COc1ccc2oc(C(=O)OCC(=O)Nc3ccc(C(=O)N(C)C)cc3)c(C)c2c1 | 12% | 1% | 2% | -5% | ?
COC(=O)c1ccccc1NC(=O)NC1CCC(C)CC1 (stereo unspecified) | 1% | 2% | 22% | 2% | ?
Oc1ccc(Br)cc1C=Nc1ccc(Cl)cc1 | -6% | 4% | -38% | -12% | ?
CC(=O)c1c(O)cc(=O)n(-c2ccccc2)c1-c1cccc2ccccc12 | -2% | 10% | 42% | -2% | 10%
COCCNC(=O)C(=O)Nc1ccc2c(c1)N(S(=O)(=O)c1cccs1)CCC2 | ? | · | · | 2.6µM* | -1%
COc1ccccc1-c1nnc(SC(C)C(=O)O)n1-c1ccccc1 (stereo unspecified) | 15% | -1% | -6% | -6% | 1%
COc1cc(-c2nc(-c3ccccc3)c(-c3cc([N+](=O)[O-])ccc3C)[nH]2)cc(OC)c1OC | ? | 5% | ? | 1% | 7.3µM*
COc1cccc(-c2csc(N3CCN(C(=S)Nc4ccccc4OC)CC3)n2)c1 | 8.2µM* | ? | 7.9µM* | -3% | -6%
SMILES | MCF10A rerep | VP16 counter | RORg inh | SW480 rerep | ELG1 repair inh
COc1ccc(-c2nnc(SCc3nc4ccccc4c(=O)[nH]3)o2)cc1 | 11% | 6% | -10% | -1% | ?
Oc1ccc2c(c1)OCO2 | · | 21% | -11% | · | ·
O=C(COc1ccccc1Br)Nc1ccccc1C(F)(F)F | 0% | -10% | -14% | 0% | -3%
CSc1nsc2nc(=O)c(/C=C3\C(C)=Nc4ccc(C)cc43)c(N)n12 | 9.2µM* | 19% | 29% | ? | ?
Nc1c(C(=O)NCCN2CCOCC2)c2nc3ccccc3nc2n1CCc1ccccc1 | 1.8µM* | -13% | 33% | 16µM* | ?
CCOc1ccc2c(c1)C(C)=CC(C)(C)N2S(=O)(=O)c1ccc(NC(C)=O)cc1 | ? | -14% | 5% | ? | ?
CCOC(=O)C1=NN(C(=O)Cc2ccccc2)C(O)(c2ccc(Cl)cc2)C1 (stereo unspecified) | ? | 10µM* | 5.6µM* | ? | 8%
CNC(=O)C1C(=S)NC(N)=C(C#N)C1c1ccccc1 (stereo unspecified) | ? | ? | ? | 3.3µM* | 10%
O=C(CCC(=O)Nc1ccccc1)NNS(=O)(=O)c1ccccc1[N+](=O)[O-] | -14% | -14% | 2% | -25% | -7%
CC(C)(C)[C@H]1C=C(C(N)=O)O[C@@H](OCCCCO)C1 | -1% | 2% | -1% | ? | 9%
O=C1N(c2ccccc2C(F)(F)F)O[C@@]1(c1ccccc1)C1CCCC1 | 16µM* | · | · | -5% | -30%
Cc1ccc(C(=O)/C=C/c2ccccc2[N+](=O)[O-])cc1 | 16µM* | 4%[10 µM] | -100% | ? | ?
CCOC(=O)N1N=C(C)CC1(O)c1ccccc1 (stereo unspecified) | -18% | 3% | 16% | -7% | 13%
CS(=O)(=O)N(CC(=O)Nc1ccc2c(c1)OCO2)c1ccccc1 | 21µM* | -5% | 23% | 4% | 10%
O=C(NCCc1cccc(Cl)c1)c1ccc(OC2CCN(Cc3ccccn3)CC2)cc1 | 9% | -19% | 18µM* | 5% | ?
Cc1cc(Cl)ccc1NC(=S)N1CCN(Cc2ccc3c(c2)OCO3)CC1 | 12% | ? | ? | ? | -9%
COc1ccc(C)cc1-n1nnnc1SC/C(O)=C(\C#N)c1nc2ccccc2[nH]1 | 4% | ? | 13µM* | 8% | -29%
COCCNC(=S)Nc1ccc(N2CCCCC2)cc1 | 14% | -19% | ? | 2% | ?
COc1cc(/C(O)=C(\C#N)c2nc3ccccc3[nH]2)cc(OC)c1OC | 15µM* | ? | 11µM* | ? | -6%
COc1ccc(-c2noc(CCC(=O)O)n2)cc1 | -27% | ? | ? | -5% | ?
COCCn1c(C)cc(C(=O)COC(=O)c2ccc[nH]c2=O)c1C | 2% | 3.5µM* | 4.5µM* | 2% | ?

Screens as filed in PubChem.
